A selection: hits, their analogues and other compounds. The true share with any hit is near 0.64%.
IL2 activator: activates IL-2 in a cell-based reporter assay. IL-2 activation reporter assay, cell-based qHTS; stimulated with anti-CD3/CD4/CD28 beads; in transgenic mouse T cells. activation, % (series mostly up to about 46 µM). actives 0.065% (n = 360,000). AID 652025; in the data active = activation above about 50%; inconclusive = mostly about 30% to 49%; also: 0% is about no effect
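Unstimulated transgenic mouse T cells preincubated 60 min with compound, then stimulated with anti-CD3/anti-CD4-coated beads plus anti-CD28 for 18 h at 37 degrees C. IL-2 response read as EGFP and DsRed fluorescence by plate cytometry.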
EPAC2 ag: activates human EPAC2 exchange factor | Q8WZA2 | EPAC2 activation, biochemical qHTS; response scale: 100% = 6.5 mM cAMP response | actives 0.079% (n = 360,000) | Potency, µM (doses to about 154 µM), for inactives: at the highest dose activation, most hits filed as activators; also: potency is read from the fitted curve at half-maximal effect; nearly all actives have a fitted effect of over 50% in size
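Nucleotide exchange monitored as fluorescence drop when BODIPY-GDP leaves Rap1B. Reaction: 100 nM EPAC2, 250 nM RAP1B-BODIPY-GDP, 50 uM GDP, room temperature, kinetic read over 30 min. Activity expressed relative to 6.5 mM cAMP.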
EPAC1 agonist: activates human EPAC1 exchange factor; actives 0.073% (n = 360,000); Potency, µM (doses to about 154 µM), without a hit: at the highest dose activation, usual class: activators; AID 720707; EPAC1 agonist qHTS, biochemical assay; response scale: 100% = response to 6.5 mM cAMP; also: potency is read from the fitted curve at half-maximal effect; nearly all actives have a fitted effect of over 60% in size
Target sequence (O95398 whole entry, looked up): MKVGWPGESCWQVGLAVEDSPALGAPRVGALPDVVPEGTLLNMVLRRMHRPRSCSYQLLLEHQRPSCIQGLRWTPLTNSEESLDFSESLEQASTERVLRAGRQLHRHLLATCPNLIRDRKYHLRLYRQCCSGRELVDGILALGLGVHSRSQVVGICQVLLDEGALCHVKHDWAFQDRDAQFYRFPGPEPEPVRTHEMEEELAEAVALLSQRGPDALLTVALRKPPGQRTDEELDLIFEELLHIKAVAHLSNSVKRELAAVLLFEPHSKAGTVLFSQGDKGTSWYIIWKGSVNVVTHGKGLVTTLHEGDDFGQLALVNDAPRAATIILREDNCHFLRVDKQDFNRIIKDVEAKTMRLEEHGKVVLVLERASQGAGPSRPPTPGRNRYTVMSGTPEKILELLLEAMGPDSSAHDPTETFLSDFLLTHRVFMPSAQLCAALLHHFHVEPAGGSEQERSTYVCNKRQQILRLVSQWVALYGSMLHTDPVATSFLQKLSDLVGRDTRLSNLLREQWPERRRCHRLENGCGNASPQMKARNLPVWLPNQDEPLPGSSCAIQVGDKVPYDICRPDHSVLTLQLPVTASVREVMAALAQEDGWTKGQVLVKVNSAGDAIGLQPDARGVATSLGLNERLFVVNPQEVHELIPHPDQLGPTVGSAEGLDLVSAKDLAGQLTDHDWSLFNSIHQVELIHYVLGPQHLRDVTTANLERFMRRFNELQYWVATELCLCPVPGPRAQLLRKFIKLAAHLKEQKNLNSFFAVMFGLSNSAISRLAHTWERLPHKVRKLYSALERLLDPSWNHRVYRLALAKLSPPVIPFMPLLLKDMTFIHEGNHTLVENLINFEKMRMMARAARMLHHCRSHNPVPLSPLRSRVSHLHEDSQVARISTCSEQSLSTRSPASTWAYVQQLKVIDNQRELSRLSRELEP
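Normalized to 6.5 mM cAMP, activity reflects EPAC1-catalysed release of BODIPY-GDP from Rap1B, followed kinetically over 30 min at 480 nm excitation, 540 nm emission. Reaction contained 100 nM EPAC1, 250 nM Rap1B-BODIPY-GDP, 50 uM GDP.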
PKM2 activator: PKM2 (human) enzyme activation; purified PKM2, Kinase-Glo ATP luminescence, activation; response scale: 0% is enzyme alone, no compound; Potency, µM (top dose mostly 57.5 µM), for the others: at the top dose activation, hits mostly activators; actives 0.34% (n = 260,000); also: potency is read from the fitted curve at half-maximal effect; % is scaled to controls: 0 for no effect and ±100 for the full control effect; nearly all actives have a fitted effect of over 55% in size
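Purified hPK-M2 (>95%) run at intermediate activity with 0.1 mM ADP and 0.5 mM PEP in 50 mM imidazole pH 7.2, KCl, MgCl2; 1 h room temperature. ATP formed read by Kinase-Glo luminescence; normalized to uninhibited and no-enzyme controls.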
EPAC2 antag: EPAC2 (human) antagonism | actives 0.18% (n = 360,000) | EPAC2 GEF exchange of Rap1B-BODIPY-GDP, fluorescence | Potency, µM (series often up to 114 µM), without a hit: at the top dose activity, negative = inhibition, usual class: inhibitors; also: potency is read from the fitted curve at half-maximal effect; % is scaled to controls: 0 for no effect and ±100 for the full control effect; nearly all actives have a fitted effect of over 45% in size
EPAC1 antag: EPAC1 (human) antagonism; O95398; EPAC1 GEF assay, Rap1b-BODIPY-GDP exchange fluorescence; actives 0.14% (n = 360,000); Potency, µM (top dose mostly 115 µM), without a hit: at the highest dose activity change, negative = inhibition, actives largely listed as inhibitors;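 also: potency is read from the fitted curve at half-maximal effect; plate controls were vehicle for no effect and positive control for full effect; nearly all actives have a fitted effect of over 50% in size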
The depositor's hits bear a star; i = inactive; ? = inconclusive; / = no result given; [ ] = remark or other dose. Unless noted, calls follow the shape of the dose curve; as a rule, active = well fitted curve in the direction sought with a large enough effect; inconclusive = small, poorly fitted or top-dose-only effect, or another doubt; inactive = no such curve, though single readings can be large; an effect the other way counts as inactive or inconclusive.

SMILES | IL2 activator | EPAC2 ag | EPAC1 agonist | PKM2 activator | EPAC2 antag | EPAC1 antag
CCCCCC/C(C)=C1/SC(=S)NC1=O | 2 | 4% | -3% | 0% | -22% | -29%
COc1cccc(-c2ccc3ncnc(N(C)Cc4ccco4)c3c2)c1 | 0 | 11% | 5% | / | 32µM* | -12%
O=C(Nc1ccc2oc(Cc3ccc(Cl)cc3)nc2c1)c1cccnc1 | -1 | 4% | 11% | 1% | 2% | -16%
O=C(CSc1nnc(-c2cccnc2)s1)Nc1ccccc1 | 3 | 15% | -12% | 14µM* | 4% | -8%
CCOC(=O)C1(C)CCCN1C(=O)c1cccc(F)c1 (configuration not stated) | 0 | 3% | 4% | / | 4% | 2%
CCN(Cc1ccncc1)S(=O)(=O)c1ccc(C(C)=O)cc1 | -2 | 8% | 3% | 22µM* | -2% | -1%
CCOc1ccc(S(=O)(=O)Nc2cc(SCC(=O)O)c(O)c3ccccc23)cc1 | 0 | 11% | 28% | 2% | -4% | 89µM*
Cc1ccc(-n2c(SC3CCOC3=O)nc3ccccc3c2=O)cc1 (configuration not stated) | / | / | / | 3% | / | /
COc1cccc(CN(C)C[C@H]2OCc3cnnn3CCCC(=O)N([C@H](C)CO)C[C@@H]2C)c1 | 1 | 0% | -15% | / | 5% | 15%
COc1ccccc1N1C(=NC(=O)CCC2CCCC2)SC2CS(=O)(=O)CC21 (configuration not stated) | -2 | -2% | 5% | -9%[0.46 µM] | -3% | -24%
Cc1cc(C)cc(Nc2cc(=O)n(C3CCCCC3)c(=O)[nH]2)c1 | 0 | -9% | -10% | -2% | -3% | -10%
CCOc1cc(/C=C2\C(=N)N3N=C(S(C)(=O)=O)SC3=NC2=O)ccc1OCCOc1cccc(OC)c1 | 0 | -7% | 2% | / | -21% | 50µM*
Cc1ccc(SC/C(O)=C(\C#N)c2nc3ccccc3s2)cc1 | 0 | 10µM* | -3% | -6% | -26% | -11%
COc1ccc(-n2c(-c3cccc(C)c3[N+](=O)[O-])n[nH]c2=S)cc1 | 2 | 2% | 9% | 11µM* | -2% | -19%
Cc1c(Cc2ccccc2)c(=O)oc2c(O)c(O)ccc12 | 0 | 7% | -2% | 20µM* | ? | ?
CCc1nc2c(OCc3ccc(C(F)(F)F)cc3)cccn2c1N(C)C(=O)c1ccc(OC)cc1 | 0 | 1% | -4% | / | 18µM* | -20%
O=c1c2cc3ccccc3n2cnn1Cc1ccccc1F | 0 | 15% | 8% | 7% | -9% | 1%
O=C(NCC(c1ccco1)N1CCCCC1)c1cccc(NS(=O)(=O)c2ccc(Br)cc2)c1 (configuration not stated) | 0 | 5% | 126µM* | / | -11% | ?
Cc1nc2sc(C(=O)Nc3ccccc3)c(N)c2c(C)c1[N+](=O)[O-] | -1 | 6% | -4% | -3% | 3% | -9%
COc1ccccc1N(C)S(=O)(=O)c1ccc(C(=O)NCc2ccc3c(c2)OCO3)cc1 | 4 | 4% | -3% | 0% | -2% | 21%
CCCN1C(=O)c2ccccc2NC1c1ccc(Cl)c(Cl)c1 (configuration not stated) | 1 | 4% | 8% | / | 28µM* | -30%
COc1cccc(NC(=O)CSc2ccc3nnc(-c4ccncc4)n3n2)c1 | 1 | 9% | 2% | 1.8µM* | -9% | -4%
COc1cc(Cl)c(C)cc1NC(=O)CSc1cc(Cl)ccc1Cl | 0 | -5% | 7% | -1% | 15% | 25µM*
CCC(=O)N/N=C/c1ccc(-c2ccc([N+](=O)[O-])cc2)o1 | 0 | 3% | 3% | 0% | 4% | 5%
Cc1noc(C)c1NC(=O)N(C)C[C@H]1Oc2ccc(NC(=O)C3CCCCC3)cc2C(=O)N([C@H](C)CO)C[C@@H]1C | 0 | 12% | 8% | / | -2% | -4%
SMILES | IL2 activator | EPAC2 ag | EPAC1 agonist | PKM2 activator | EPAC2 antag | EPAC1 antag
CCCn1c(N)c(NCCN2CCOCC2)c(=O)[nH]c1=O | 0 | -11% | 10% | 0% | 5% | 4%
COc1ccc(CCn2c(=N)c(S(=O)(=O)c3ccccc3)cc3c(=O)n4ccccc4nc32)cc1 | 11 | -5% | 9% | -1%[0.46 µM] | 4% | -12%
Cn1c2cc(Br)sc2c2cnn(Cc3ccc(F)cc3F)c(=O)c21 | -1 | 11% | 5% | / | -12% | ?
CC(=O)Nc1ccc(NC(=O)c2ccccc2-n2cnnn2)cc1 | 0 | 1% | -2% | / | -1% | 9%
COc1ccc(S(=O)(=O)NCC2(N3CCOCC3)CCCCC2)cc1OC | -2 | 0% | -2% | / | 10% | -2%
c1ccc(CCc2nn3c(Cn4cnc5ccccc54)nnc3s2)cc1 | 0 | 5% | -2% | ? | 6% | -5%
CCOCCCNc1nc2c(C)cccn2c(=O)c1/C=C1\SC(=S)N(CC(C)C)C1=O | 1 | 112µM* | 9% | -4% | -2% | 1%
COc1ccccc1C(=O)Nc1cc(C)on1 | 1 | 3% | 10% | -3% | -5% | -4%
COCCN1C(=O)CSCC1(C)C(=O)NCc1ccccc1 (configuration not stated) | 1 | 2% | -25% | / | 6% | -10%
O=C(O)CSc1cc(NS(=O)(=O)c2cccc([N+](=O)[O-])c2)c2ccccc2c1O | -3 | 112µM* | 24% | 27% | ? | ?
Cc1ccc(S(=O)(=O)NC(CC(C)C)C(=O)Nc2ccncc2)cc1 (configuration not stated) | -6 | 0% | 0% | / | 20% | 10%
Cc1cc(SCC(=O)N2CCN(C(=O)c3ccco3)CC2)c(C)cc1Br | 1 | 3% | -2% | / | -12% | 1%
O=S1(=O)C[C@H](N2CCC[C@@H]2CO)[C@@H](COCc2ccccc2)N1 | 0 | 8% | 5% | / | 10% | 10%
COc1cccc(NC(=O)CN(C)C(C)C(=O)Nc2ccc(S(=O)(=O)N3CCCC3)cc2)c1 (configuration not stated) | 6 | 0% | 1% | ? | 7% | -7%
COc1cc(CCc2ccccc2)c(C(=O)O)c(O)c1C/C=C(/C)CCC=C(C)C | -1 | -13% | -16% | / | ? | 50µM*
Cc1ccc(Nc2c(-c3ccc(C)o3)nc3cnccn23)cc1 | 1 | 9% | -3% | 11µM* | -22% | -1%
O=C(NCc1ccc(OC(F)(F)F)cc1)c1cccc2c1C(=O)c1ccc(N3CCCCC3)cc1S2(=O)=O | 0 | 100µM* | -11% | / | 202% | 22%
Cn1c2ccccc2c2cnn(CC(=O)Nc3ccc(F)cc3F)c(=O)c21 | -1 | -9% | -1% | 0% | -14% | 1%
Cc1ccc(Cl)cc1NC(=O)C1CCCN1S(=O)(=O)c1ccc(-c2ccc(=O)[nH]n2)s1 (configuration not stated) | -3 | 11% | -2% | / | 8% | -2%

Screening results: PubChem, National Center for Advancing Translational Sciences (NCATS)
